# In PubChem BioAssay (NCATS):
# “And” between values parts separate entries of the source, which are not always exact repeats. Equal values may be shown once. Results filed as inconclusive are left out. The source made the active and inactive calls. Unless noted, how the calls were made is not given here.
# Tests used:
# [1] = qHTS for Activators of Parkin Expression: LOPAC Validation Assay (FLuc Reporter) (AID 720573; active means well fitted curve in the direction sought with a large enough effect; an effect the other way counts as inactive or inconclusive;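 further: 0% = DMSO and 100% = positive control compounds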)
# Procedure, shortened: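 A neuronal cell line harbouring FLuc and NLuc reporters behind the Parkin promoter was exposed to compounds for 24 h. Firefly luciferase signal, measured after 10 min with detection reagent, was scaled to DMSO and positive-control wells.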
# [2] = target: T1, Hexokinase-4 (Homo sapiens) + Glucokinase regulatory protein (Homo sapiens) (UniProt P35557+Q14397); test: qHTS assay for inhibitors of recombinant human GCK-GKRP interaction: Diaphorase-coupled assay (AID 743205; active means well fitted curve in the direction sought with a large enough effect; an effect the other way counts as inactive or inconclusive)
# Procedure, shortened: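 Inhibitors of the GCK–GKRP complex relieve GKRP suppression of GCK, detected through a G6PDH–diaphorase cascade reducing resazurin. Human GST-GCK and FLAG-GKRP are used at 10 nM with 5 mM glucose and 0.4 mM ATP.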
# [3] = target: T1, Hexokinase-4 (Homo sapiens) + Glucokinase regulatory protein (Homo sapiens); test: qHTS assay for inhibitors of recombinant human GCK-GKRP interaction: ADP-Glo assay (AID 743206; active means well fitted curve in the direction sought with a large enough effect; an effect the other way counts as inactive or inconclusive;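 further: plate controls were DMSO plus enzyme for no effect and no enzyme for full effect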)
# Procedure, shortened: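 GST-GCK and FLAG-GKRP (15 nM each in the dispensed mix, with 2 uM S6P) react with 0.4 mM ATP and 5 mM glucose (final) in Hepes pH 7.6 for 60 min at room temperature. ADP is measured by ADP-Glo luminescence.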
# [4] = target: T1, Hexokinase-4 (Homo sapiens) + Glucokinase regulatory protein (Homo sapiens); test: qHTS assay for inhibitors of recombinant human GCK-GKRP interaction: HTRF assay (AID 743207; active means well fitted curve in the direction sought with a large enough effect; an effect the other way counts as inactive or inconclusive;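 further: 0% = DMSO with GCK present and -100% = DMSO wells lacking GCK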)
# Procedure, shortened: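 Steps: dispense GCK–GKRP complex (5 nM each, GST- and FLAG-tagged) with 2 uM S6P; pin in compounds; add XL665/Eu-cryptate-labelled antibodies; incubate 60 min at room temperature; read time-resolved FRET at 665 and 615 nm.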
# [5] = qHTS Assay for Identifying Gametocytocidal Compounds (AID 743244; active means well fitted curve in the direction sought with a large enough effect; an effect the other way counts as inactive or inconclusive;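 further: on the % scale 0 is the no-effect control and ±100 the full control effect; actives lower the fluorescent signal which means gametocytes are killed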); settings: P. falciparum 3D7 stage III-V gametocytes, alamarBlue, 72 h; max response: stronger effect = lower value
# Procedure, shortened: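 Late gametocytes (III–V), P. falciparum 3D7; 72 h drug, then 24 h alamarBlue; resazurin reduction read by fluorescence.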
# [6] = qHTS profiling of the MIPE4 collection as inhibitors of Plasmodium falciparum (3D7) proliferation (AID 743344);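 further: scaled between DMSO vehicle wells and 0.29 µM artemisinin as full inhibition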; settings: P. falciparum 3D7 in erythrocytes, SYBR Green DNA fluorescence, 72 h; at 28.5 µM (top of the series) unless noted
# Procedure, shortened: (§1)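 Erythrocytes infected with P. falciparum (0.3% parasitemia, 2.5% hematocrit) incubated with compounds 72 h at 37 C, 5% CO2. Lysis with saponin/Triton buffer containing SYBR Green I, overnight at room temperature in the dark; DNA fluorescence (485/535 nm) normalised to 0.29 uM artemisinin and DMSO.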
# [7] = qHTS profiling of the MIPE4 collection as inhibitors of Plasmodium falciparum (DD2) proliferation (AID 743345); settings: P. falciparum Dd2 in erythrocytes, SYBR Green DNA, 72 h; at 28.5 µM (top of the series) unless noted
# Procedure, shortened: as §1
# [8] = qHTS profiling of the MIPE4 collection as inhibitors of Plasmodium falciparum (DD2) proliferation (Rep 2) (AID 743346); settings: P. falciparum Dd2 in erythrocytes, SYBR Green DNA, 72 h; at 28.5 µM (top of the series) unless noted
# Procedure, shortened: as §1
# [9] = qHTS profiling of the MIPE4 collection as inhibitors of Plasmodium falciparum (HB3) proliferation (AID 743347);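 further: plate controls were DMSO vehicle wells for no effect and artemisinin wells for full effect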; settings: P. falciparum HB3 in erythrocytes, SYBR Green DNA, 72 h; at 28.5 µM (top of the series) unless noted
# Procedure, shortened: as §1
# [10] = qHTS for Activators of Parkin Expression: LOPAC Validation Assay (NLuc Reporter) (AID 720572; active means well fitted curve in the direction sought with a large enough effect; an effect the other way counts as inactive or inconclusive;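 further: 0% = DMSO and 100% = positive control compound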)
# Procedure, shortened: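 Parkin promoter-driven FLuc/NLuc neuronal reporter cells; 24 h plating, 7-pt dose response, 24 h at 37 C/5% CO2; FLuc then NanoLuc reagent, 10 min each, luminescence; DMSO/positive control normalized.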
# [11] = qHTS assay for small molecule agonists of the antioxidant response element (ARE) signaling pathway measured by Nrf2-dependant transcriptional activity (AID 720636; active means well fitted curve in the direction sought with a large enough effect in the repeat runs; an effect the other way counts as inactive or inconclusive; further: % of control where 0% means no effect)
# Procedure, shortened: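 ARE-luc HepG2 cells carrying an Nrf2-responsive luciferase reporter, in medium with 1% dialyzed FBS, exposed to compound for 16 hr at 37 C, 5% CO2. Luminescence read 30 min after ONE-Glo addition.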
# [12] = qHTS assay for small molecule antagonists of the retinoid-related orphan receptor gamma (ROR-gamma) signaling pathway - cell viability counter screen (AID 720652; active means well fitted curve in the direction sought with a large enough effect in the repeat runs; an effect the other way counts as inactive or inconclusive;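 further: CHO reporter cells with doxycycline-induced ROR-gamma expression; compound exposure lasted 16 hr before ATP read; on the % scale 0 is the no-effect control and ±100 the full control effect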)
# Procedure, shortened: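 CHO cells carrying TET-inducible ROR and RORE-luciferase reporter, plated 5 hr, then dosed with compound plus doxycycline. After 16 hr at 37 C, viability read as intracellular ATP by CellTiter-Glo luminescence.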
# [13] = qHTS assay for small molecule agonists of the antioxidant response element (ARE) signaling pathway measured by Nrf2-dependant transcriptional activity - cell viability counter screen (AID 720653; active means well fitted curve in the direction sought with a large enough effect in the repeat runs; an effect the other way counts as inactive or inconclusive; further: on the % scale 0 is the no-effect control and ±100 the full control effect); settings: ARE-bla HepG2 viability, CellTiter-Glo ATP luminescence, 16 h; stronger effect = lower value
# Procedure, shortened: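 Cytotoxicity counter screen: intracellular ATP quantified by CellTiter-Glo luminescence in the same ARE-bla HepG2 plates, after 16 h compound exposure and a 2 h beta-lactamase substrate step.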
# [14] = qHTS assay for cell viability of HEK293 cells (AID 743288; active means well fitted curve in the direction sought with a large enough effect; an effect the other way counts as inactive or inconclusive; further: on the % scale 0 is the no-effect control and ±100 the full control effect; nearly all actives have a fitted effect of over 50% in size); settings: ATP luminescence (CellTiter-Glo), 18 h; max response: stronger effect = lower value
# Procedure, shortened: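 The Tox21 protocol used parental HEK293 cells treated for 18 h at 37 C with compounds delivered by pintool; ATP-coupled luminescence after 30 min at room temperature gave viability.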
# [15] = qHTS assay for cell viability of the p53RE-bla HCT-116 cell line (AID 743292; active means well fitted curve in the direction sought with a large enough effect; an effect the other way counts as inactive or inconclusive; further: on the % scale 0 is the no-effect control and ±100 the full control effect; nearly all actives have a fitted effect of over 55% in size)
# Procedure, shortened: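 CellSensor p53RE-bla HCT-116 cells (4,000/well) pre-incubated 5 h at 37 C, then exposed to compounds in DMSO for 16 h at 37 C. Viability read as ATP content by CellTiter-Glo luminescence after 30 min at room temperature.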
# [16] = qHTS profiling for inhibitors of Plasmodium falciparum (3D7) proliferation (AID 743322);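 further: infected erythrocytes exposed to compound for 72 h before lysis; 100% = DMSO vehicle wells and 0% = 0.29 µM artemisinin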; settings: P. falciparum 3D7 proliferation; at 28.7 µM (top of the series) unless noted
# Procedure, shortened: as §1
# [17] = qHTS profiling for inhibitors of Plasmodium falciparum (DD2) proliferation (AID 743323); settings: lower = more inhibition; at 28.7 µM (top of the series) unless noted
# Procedure, shortened: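 P. falciparum Dd2-infected erythrocytes (0.3% parasitemia, 2.5% hematocrit) exposed 72 h at 37 C, 5% CO2. Lysis with SYBR Green, overnight at room temperature, fluorescence 485/535 nm; normalized to 0.29 uM artemisinin and DMSO.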
# [18] = qHTS profiling for inhibitors of Plasmodium falciparum (HB3) proliferation (AID 743324; active means well fitted curve in the direction sought with a large enough effect; an effect the other way counts as inactive or inconclusive;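 further: 100% = DMSO vehicle wells and 0% = artemisinin-treated control wells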); settings: Plasmodium falciparum HB3 blood-stage proliferation; at 28.7 µM (top of the series) unless noted
# Procedure, shortened: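 P. falciparum HB3 grown in erythrocytes (0.3% parasitemia, 2.5% hematocrit final) with compound for 72 h at 37 C, 5% CO2. Parasite DNA detected by SYBR Green after saponin/triton lysis overnight; normalized to 0.29 uM artemisinin and DMSO.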
# T1 sequence (P35557 whole entry, looked up): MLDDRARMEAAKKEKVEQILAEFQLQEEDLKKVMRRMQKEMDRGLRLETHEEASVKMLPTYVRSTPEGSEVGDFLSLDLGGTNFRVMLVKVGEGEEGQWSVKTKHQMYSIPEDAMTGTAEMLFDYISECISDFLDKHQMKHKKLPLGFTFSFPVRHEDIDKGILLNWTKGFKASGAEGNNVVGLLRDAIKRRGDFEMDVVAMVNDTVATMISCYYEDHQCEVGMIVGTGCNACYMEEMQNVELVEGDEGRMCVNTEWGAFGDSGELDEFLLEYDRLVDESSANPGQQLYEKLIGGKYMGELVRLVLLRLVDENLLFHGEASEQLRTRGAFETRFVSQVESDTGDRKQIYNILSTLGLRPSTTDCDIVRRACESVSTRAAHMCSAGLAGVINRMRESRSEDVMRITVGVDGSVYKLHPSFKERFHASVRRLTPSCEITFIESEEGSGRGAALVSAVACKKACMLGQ
# T1 sequence (Q14397 whole entry, looked up): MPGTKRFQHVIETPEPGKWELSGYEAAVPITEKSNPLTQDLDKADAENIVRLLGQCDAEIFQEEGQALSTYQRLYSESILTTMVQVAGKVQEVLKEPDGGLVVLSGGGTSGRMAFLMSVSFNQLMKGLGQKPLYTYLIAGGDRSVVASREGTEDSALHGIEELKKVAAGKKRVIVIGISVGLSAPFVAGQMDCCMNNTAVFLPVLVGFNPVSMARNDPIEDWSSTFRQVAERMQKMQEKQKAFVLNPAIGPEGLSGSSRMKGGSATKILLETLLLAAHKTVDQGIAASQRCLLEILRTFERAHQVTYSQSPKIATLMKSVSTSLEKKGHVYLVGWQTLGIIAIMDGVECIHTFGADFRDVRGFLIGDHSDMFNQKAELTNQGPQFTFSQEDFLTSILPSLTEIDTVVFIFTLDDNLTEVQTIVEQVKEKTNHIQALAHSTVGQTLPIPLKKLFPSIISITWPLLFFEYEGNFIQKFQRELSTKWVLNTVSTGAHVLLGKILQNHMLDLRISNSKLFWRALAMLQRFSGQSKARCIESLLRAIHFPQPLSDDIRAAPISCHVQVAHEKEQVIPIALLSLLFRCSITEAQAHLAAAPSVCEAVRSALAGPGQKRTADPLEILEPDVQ
smiles,measurement,setting,value
Cc1cnc(NC(=O)C2=C(O)c3ccccc3S(=O)(=O)N2C)s1,outcome,[1],inactive
same,outcome,[2],inactive
same,outcome,[3],inactive
same,outcome,[4],inactive
same,max response,[5],4.3% (inactive) and 13.2% (inactive) and 16.1% (inactive)
same,"parasite growth, % of DMSO control",[6],39%
same,"parasite growth remaining, % of DMSO control (lower = more inhibition)",[7],86.7%
same,"parasite growth, % of control (lower = inhibition)",[8],61.9%
same,"growth, % of control",[9],78.1%
c1ccc([C@H]2CN3CCSC3=N2)cc1,Potency,[10],inactive
same,outcome,[1],inactive
same,outcome,[2],inactive
same,outcome,[3],inactive
same,outcome,[4],inactive
same,max response,[5],4.37% (inactive)
same,"parasite growth, % of DMSO control",[6],92.1%
same,"parasite growth remaining, % of DMSO control (lower = more inhibition)",[7],98.3%
same,"parasite growth, % of control (lower = inhibition)",[8],63.1%
same,"growth, % of control",[9],95.1%
CCCC(CCC)C(=O)O,outcome,[11],inactive
same,outcome,[12],inactive
same,max response,[13],-3.17% (inactive) and -14.3% (inactive) and -4.27% (inactive)
same,max response,[5],8.46% (inactive) and 5.84% (inactive)
same,max response,[14],3.06% (inactive) and -3.28% (inactive) and -9.08% (inactive)
same,Potency,[15],inactive
same,"parasite growth, % of control (lower = inhibition)",[8],148%
same,"growth, % of control",[9],111%
NCCCC(N)(C(=O)O)C(F)F (stereo unspecified),Potency,[10],inactive
same,outcome,[1],inactive
same,outcome,[2],inactive
same,outcome,[3],inactive
same,outcome,[4],inactive
same,max response,[5],5.66% (inactive) and 8.03% (inactive)
same,"parasite growth, % of DMSO control",[6],98%
same,"parasite growth remaining, % of DMSO control (lower = more inhibition)",[7],95.9%
same,"parasite growth, % of control (lower = inhibition)",[8],157%
same,"growth, % of control",[9],107%
CN(C)c1ccc(Nc2nc(N)n(C(=O)c3c(F)cccc3F)n2)cc1,max response,[5],-28% (inactive)
same,remaining parasite growth % (stronger effect = lower value),[16],4.41%
same,"activity, percent of control",[17],8.82%
same,"remaining proliferation (% of control), lower = more inhibition",[18],7.62%
same,"parasite growth, % of DMSO control",[6],10.5%
same,"parasite growth, % of control (lower = inhibition)",[8],13.6%
same,"growth, % of control",[9],6.51%
COc1ccccc1-c1cccc(-c2c(O)c3cc(C#N)c(Cl)cc3[nH]c2=O)c1,max response,[5],99.8% (inactive)
same,remaining parasite growth % (stronger effect = lower value),[16],97.4%
same,"activity, percent of control",[17],76%
same,"remaining proliferation (% of control), lower = more inhibition",[18],74.9%
same,"parasite growth, % of DMSO control",[6],37.5% [at 57.5 µM]
same,"parasite growth remaining, % of DMSO control (lower = more inhibition)",[7],84.4% [at 57.5 µM]
same,"parasite growth, % of control (lower = inhibition)",[8],32.5% [at 57.5 µM]
same,"growth, % of control",[9],14.1% [at 57.5 µM]
Fc1ccc(Cl)cc1-c1nc(Nc2ccncc2)c2nccnc2n1,max response,[5],-14.2% (inactive)
same,remaining parasite growth % (stronger effect = lower value),[16],5.45%
same,"activity, percent of control",[17],25.3%
same,"remaining proliferation (% of control), lower = more inhibition",[18],13.2%
same,"parasite growth, % of DMSO control",[6],22.1%
same,"parasite growth remaining, % of DMSO control (lower = more inhibition)",[7],37%
same,"parasite growth, % of control (lower = inhibition)",[8],30.8%
same,"growth, % of control",[9],8.98%
N#Cc1ccc(C(c2ccc(C#N)cc2)n2cncn2)cc1,max response,[5],16.5% (inactive) and 0.241% (inactive)
same,remaining parasite growth % (stronger effect = lower value),[16],85.5%
same,"activity, percent of control",[17],86.6%
same,"remaining proliferation (% of control), lower = more inhibition",[18],95.8%
same,"parasite growth, % of DMSO control",[6],89.2%
same,"parasite growth remaining, % of DMSO control (lower = more inhibition)",[7],93.7%
same,"parasite growth, % of control (lower = inhibition)",[8],123%
same,"growth, % of control",[9],101%
CC(=O)NC(C)c1ccc(Oc2ccc(OC(C)C)cc2)cc1 (stereo unspecified),max response,[5],-4.97% (inactive)
same,remaining parasite growth % (stronger effect = lower value),[16],69.9%
same,"activity, percent of control",[17],93.5%
same,"remaining proliferation (% of control), lower = more inhibition",[18],95.2%
same,"parasite growth remaining, % of DMSO control (lower = more inhibition)",[7],10.5%
same,"parasite growth, % of control (lower = inhibition)",[8],8.63%
same,"growth, % of control",[9],20.1%
CC(c1cc2ccccc2s1)N(O)C(N)=O (stereo unspecified),max response,[5],2.55% (inactive)
same,remaining parasite growth % (stronger effect = lower value),[16],101% [at 57.5 µM]
same,"activity, percent of control",[17],101% [at 57.5 µM]
same,"remaining proliferation (% of control), lower = more inhibition",[18],109% [at 57.5 µM]
same,"parasite growth, % of DMSO control",[6],94.1%
same,"parasite growth remaining, % of DMSO control (lower = more inhibition)",[7],98.2%
same,"parasite growth, % of control (lower = inhibition)",[8],140%
same,"growth, % of control",[9],101%
CS(=O)(=O)Oc1ccc2c(NC(N)=O)c(C(=O)c3ccc(Cl)cc3Cl)oc2c1,max response,[5],25% (inactive)
same,remaining parasite growth % (stronger effect = lower value),[16],75.4%
same,"activity, percent of control",[17],83.2%
same,"remaining proliferation (% of control), lower = more inhibition",[18],94.7%
same,"parasite growth, % of DMSO control",[6],49.8%
same,"parasite growth, % of control (lower = inhibition)",[8],33.3%
same,"growth, % of control",[9],13.6%
CNC(=O)c1ccc(N2C(=S)N(c3ccc(C#N)c(C(F)(F)F)c3)C(=O)C2(C)C)cc1F,max response,[5],12% (inactive)
same,remaining parasite growth % (stronger effect = lower value),[16],87.6%
same,"activity, percent of control",[17],87.8%
same,"remaining proliferation (% of control), lower = more inhibition",[18],62.8%
same,"parasite growth, % of DMSO control",[6],53.9%
same,"parasite growth remaining, % of DMSO control (lower = more inhibition)",[7],86.3%
same,"parasite growth, % of control (lower = inhibition)",[8],53.7%
same,"growth, % of control",[9],41.9%
CCCn1c(=O)c2[nH]c(C34CC5CC3C[C@@H](C5)C4)nc2n(CCC)c1=O,max response,[5],25.8% (inactive)
same,remaining parasite growth % (stronger effect = lower value),[16],89.8%
same,"activity, percent of control",[17],85.1%
same,"remaining proliferation (% of control), lower = more inhibition",[18],59.4%
same,"parasite growth, % of DMSO control",[6],16.5%
same,"parasite growth remaining, % of DMSO control (lower = more inhibition)",[7],77.4%
same,"parasite growth, % of control (lower = inhibition)",[8],17.3%
same,"growth, % of control",[9],5.74%
